# According to paper PMC4336329 (PLoS ONE, 2015):
# The whole screen tested about 310,000 compounds, of which about 14,000 (4.5%) showed an effect of 50% or more. The effect is printed as a negative number. Only a selection was taken, and strong results are over-represented in it overall.
# Target: human ether-à-go-go-related gene (hERG) potassium channel (human, UniProt Q12809)
# Assay: primary screen, population patch clamp on CHO cells stably expressing hERG; higher = less effect of the substance
# Description: Briefly, Chinese hamster ovary (CHO) cells stably expressing the hERG channel were dislodged from tissue culture flasks and dispensed into PPC plates. […] During the recording, background leak currents were estimated by a 100 ms step to -80 mV from an initial holding potential of -70 mV and subtracted from the subsequent current measurement. The campaign was conducted in two phases using slight differences in recording protocol. In the first phase, the initial voltage pulse used a 100 ms step to -30 mV from a holding potential of -70 mV, a 2 s conditioning step to +25 mV, and a 2 s test step to -30 mV. During the second phase of the screen, the potential during the conditioning step was raised to +45 mV. In both phases of the campaign, a secondary voltage pulse was applied using the same parameters as the second phase initial pulse. The initial and secondary pulses were applied in the absence of compound, and upon application of 1 μM and 10 μM test concentrations. […]
# 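Note: peak tail current of the secondary pulse compared with the same well before compound.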
# Sequence of human ether-à-go-go-related gene (hERG) potassium channel (Q12809 whole entry, looked up): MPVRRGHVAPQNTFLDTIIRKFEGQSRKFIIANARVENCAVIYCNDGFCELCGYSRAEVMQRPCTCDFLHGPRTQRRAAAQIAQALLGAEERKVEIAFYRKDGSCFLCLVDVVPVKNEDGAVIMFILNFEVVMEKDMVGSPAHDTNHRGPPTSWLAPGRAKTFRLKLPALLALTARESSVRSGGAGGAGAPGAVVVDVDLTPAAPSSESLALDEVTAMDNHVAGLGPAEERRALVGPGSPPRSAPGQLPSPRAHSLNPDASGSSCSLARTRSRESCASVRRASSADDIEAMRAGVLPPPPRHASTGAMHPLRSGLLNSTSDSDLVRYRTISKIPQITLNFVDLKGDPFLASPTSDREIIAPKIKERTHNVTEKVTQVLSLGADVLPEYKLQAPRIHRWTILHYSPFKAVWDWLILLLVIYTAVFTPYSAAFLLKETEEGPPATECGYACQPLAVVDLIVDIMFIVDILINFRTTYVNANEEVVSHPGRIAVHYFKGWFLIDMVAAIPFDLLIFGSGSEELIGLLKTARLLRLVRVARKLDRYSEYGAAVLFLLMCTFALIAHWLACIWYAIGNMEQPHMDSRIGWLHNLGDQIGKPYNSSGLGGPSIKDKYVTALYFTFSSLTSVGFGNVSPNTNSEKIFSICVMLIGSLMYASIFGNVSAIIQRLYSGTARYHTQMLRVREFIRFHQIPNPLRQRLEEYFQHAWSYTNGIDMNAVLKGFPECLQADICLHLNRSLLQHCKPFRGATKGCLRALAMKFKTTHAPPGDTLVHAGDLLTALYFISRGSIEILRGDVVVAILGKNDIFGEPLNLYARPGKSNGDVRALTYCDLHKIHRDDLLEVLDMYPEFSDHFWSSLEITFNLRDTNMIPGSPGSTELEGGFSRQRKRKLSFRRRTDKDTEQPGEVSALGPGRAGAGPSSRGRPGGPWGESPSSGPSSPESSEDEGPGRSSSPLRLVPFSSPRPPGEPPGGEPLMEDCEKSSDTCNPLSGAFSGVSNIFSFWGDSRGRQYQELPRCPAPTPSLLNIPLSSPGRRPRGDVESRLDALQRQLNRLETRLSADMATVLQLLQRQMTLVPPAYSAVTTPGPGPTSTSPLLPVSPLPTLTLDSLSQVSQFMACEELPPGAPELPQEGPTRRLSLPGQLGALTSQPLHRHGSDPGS
row,Compound,"hERG current change (%, negative = inhibition) at 10uM"
1,Cc1nn(C)c(C)c1S(=O)(=O)N1CCCC(C(=O)N2CCN(c3ccccc3)CC2)C1 (stereo not shown),-27.6%
2,COC(=O)C1=C(c2cc3ccccc3s2)C[C@@H]2CC[C@H]1N2C(=O)NCCNC(C)=O,2.06%
3,COc1ccc2c(=O)c(C(=O)O)c(-c3ccc4c(c3)OCO4)n(C)c2c1,17.2%
4,CC(C)(C)OC(=O)N/N=C/c1cn(-c2ccccc2)nc1-c1cccnc1,-49.3%
5,O=C(CN(Cc1ccco1)C(=O)c1ccc(N2CCCC2=O)cc1)Nc1ccccc1C(F)(F)F,-46.3%
6,CCC1Oc2ccc(C)cc2N(CC(=O)NCc2cccc(OC)c2)C1=O (stereo not shown),-8.94%
7,COc1ccc(CN(C(=S)Nc2ccccc2)C2CC(=O)N(c3ccc(F)cc3)C2=O)cc1 (stereo not shown),26.5%
8,COc1cc(CC(=O)O)ccc1OCc1ccccc1,4.35%
9,CC(C)Oc1ccc(OCCn2c(S(=O)(=O)O)nc3c(N)ncnc32)cc1,15.9%
10,O=S(=O)(c1ccc2c(c1)OCCO2)N1CCC(n2nnc3cc(F)ccc32)CC1,-38.7%
11,CSc1ncccc1C(=O)Nc1nccs1,-22.8%
12,O=C(NC1CC1)c1ccc2c(Cl)c3c(nc2c1)CCCC3,-63.7%
13,CCSc1nsc(NC(=O)Nc2ccc(F)cc2F)n1,24.1%
14,CNC(=S)Nc1cc(S(=O)(=O)Nc2cc(Cl)ccc2Cl)ccc1N1CCCC1,-12.4%
15,Cc1cc(C)cc(NC(=O)C(c2ccccc2)N2CCN(CC(=O)NC3CC3)CC2)c1 (stereo not shown),-28.3%
16,CC(C)OCCCN(CC(O)c1ccccc1)CC(O)c1ccccc1.O=C(O)C(=O)O (stereo not shown),-10.1%
17,COc1ccccc1C1(O)CCN(CC(=O)Nc2nc(-c3ccccc3)cs2)CC1,-56.8%
18,Cc1cccc(C)c1NC(=O)c1ccc(CN2CCc3ccccc3C2)cc1,4.57%
19,O=C(COC(=O)c1cccc(-n2cnnn2)c1)c1ccccc1,-4.63%
20,CN(C)CCCN(C(=O)c1cc2ccccc2oc1=O)c1nc2ccc(F)cc2s1.Cl,-68.1%
21,COc1ccc(S(=O)(=O)N2CCCC(C(=O)NCc3ccccc3)C2)cc1 (stereo not shown),23.7%
22,CN1CCN(c2ccc([N+](=O)[O-])cc2C(=O)N2CCCCC2)CC1,-7.66%

row,Compound,"hERG current change (%, negative = inhibition) at 10uM"
1,CCOC(=O)C1(CCCc2ccccc2)CCN(S(=O)(=O)N(C)C)CC1,-4.73%
2,COc1ccc(N2CCN(C(=O)c3nc4nc(C)cc(C)n4n3)CC2)cc1,9.69%
3,Cc1c(CCOC(=O)C23CC4CC(CC(C)(C4)C2)C3)sc[n+]1CC(=O)c1ccccc1.[Br-],-26.7%
4,Cc1c(CN2CCCC(C(=O)c3cccc(Cl)c3)C2)c(=O)n(-c2ccccc2)n1C (stereo not shown),-24%
5,Cc1ccc(NC(=O)C[n+]2cc(-c3ccccc3)n3c2CCC3)cc1.[Cl-],-15.2%
6,Cc1ccc(C2=NN(CCC(=O)NCc3ccc4c(c3)OCO4)C(=O)CC2)cc1,-69.7%
7,CCOC(=O)C1(CCCc2ccccc2)CCN(C2CCCC2)CC1,-69.7%
8,Cc1cc(=O)oc2cc(Oc3ccc(C(N)=O)cc3[N+](=O)[O-])ccc12,-20.7%
9,Cc1sc(NC(=O)C2=COCCO2)nc1-c1ccc(F)cc1,15.5%
10,Cn1nnc2cc(C(=O)Nc3ccc(Cl)cc3)ccc21,-3.78%
11,CC(=O)c1ccc(C(=O)NC2CC(C)(C)Cc3c2cnn3-c2ccccc2)cc1 (stereo not shown),-21.8%
12,CN(C)CCCNCCCNC(=O)/C=N/O,10.2%
13,Cc1ccc[n+](CC(=O)c2ccc(-c3ccccc3)cc2)c1.[Br-],-52.4%
14,Cc1ccccc1C1N(c2nccs2)C(=O)C2CCCN21 (stereo not shown),-62.5%
15,COc1cc(/C=C(/C#N)c2nc3ccccc3[nH]2)ccc1OC(=O)c1ccco1,-6.24%
16,CC1CCN(c2nc3c(c(=O)[nH]c(=O)n3C)n2Cc2ccccc2)CC1,7.99%
17,CCOc1ccc(NC(=S)N2CCC(c3ccc(C)cc3)C2)cc1 (stereo not shown),-6.63%
18,O=C(c1n[nH]c(=O)c2ccccc12)N1CCN(Cc2ccc3c(c2)OCO3)CC1,2.15%
19,Cn1nc(C(=O)N2CCN(c3ccc([N+](=O)[O-])cc3)CC2)c2c1-c1ccccc1S(=O)(=O)C2,-31.4%
20,O=C(Nc1ccc(S(=O)(=O)NCc2ccco2)cc1)c1ccc(F)cc1,-4.23%
21,CC(Oc1cccc(Cl)c1)C(=O)Nc1cc(S(=O)(=O)N2CCOCC2)ccc1N1CCCC1 (stereo not shown),-24.8%
22,O=C(CCN1C(=O)c2ccccc2C1=O)NNC(=O)c1ccc(Cl)cc1Cl,6.82%

row,Compound,"hERG current change (%, negative = inhibition) at 10uM"
1,Cc1nc2c(-c3ccc(F)cc3)c(C)nn2c(C)c1CCC(=O)N1CCN(c2ccc(F)cc2)CC1,-74.6%
2,CCOC(=O)c1sc(=N)n(-c2ccc(OC)cc2)c1C,-4.06%
3,COc1cc(C(=O)Nc2ccccc2N2CCOCC2)ccc1OCc1c(C)noc1C,-28.8%
4,NC(=O)Cn1cnc(-c2ccccc2)c1,9.58%
5,CCOC(=O)C1(Cc2ccc(OC)cc2)CCN(C(=O)c2cccc3nccnc23)CC1,-31.4%
6,Cc1nc2cc(CO)ccc2s1,9.23%
7,O=C1OCCN1CCNCc1cn(-c2ccc(F)cc2)nc1-c1ccccc1Cl,-45.2%
8,COc1cccc(CN(C)C(=O)CSCC(=O)Nc2ccc(C)cc2)c1OC,-12.9%
9,N=c1c(C(=O)NC2CCCC2)cc2c(=O)n3ccccc3nc2n1C1CCCCC1,-79%
10,COc1ccc(OC)c(NC(=O)CSc2nc3ccccc3c(=O)n2CCNC(C)=O)c1,-2.83%
11,Cc1nn(C)c(Oc2ccc(Cl)cc2)c1C(=O)O,12.8%
12,Cc1cccc(OCC(=O)N2CCN(C(=O)c3cccs3)CC2)c1,-7.23%
13,Cn1nc(C(=O)N2CCN(c3ccccc3F)CC2)c2c1-c1ccccc1S(=O)(=O)C2,-21.2%
14,Cc1ccc(NC(=O)c2ccc3c(=O)n4c(nc3c2)CCCCC4)nc1,-60.4%
15,CN(C)CCCNC(=S)Nc1ccc(Br)cc1,-11.6%
16,COc1ccc(N2CCN(C(=O)Cn3cnc4c(cnn4-c4ccc(C)cc4)c3=O)CC2)cc1,-9.24%
17,O=C(COC(=O)c1ccccn1)Nc1ccc2c(c1)OCO2,-65.5%
18,Cc1ccc2[nH]c(=O)c(CN(CCCN3CCOCC3)Cc3nnnn3C3CCCC3)cc2c1,-54.5%
19,COC(=O)c1ccc(CN2C(=O)NC3(CCCCC3C)C2=O)o1 (stereo not shown),-11.4%
20,Nc1cc(C(=O)OCC(=O)N2CCOCC2)ccc1Cl,17.8%
21,Cc1cc(N/N=C/c2ccccc2O)c2ccccc2n1,-72.5%
22,Cc1c(OCC(N)=O)ccc2c(-c3ccccc3)cc(=O)oc12,5.53%

row,Compound,"hERG current change (%, negative = inhibition) at 10uM"
1,COc1ccc(Cc2noc(CN(C)CCc3ccccc3)n2)cc1OC,7.3%
2,O=C(CCC(=O)N1CCOc2ccccc21)NCCCN1CCN(Cc2ccccc2)CC1,-79.8%
3,CCN(CC)CC#CC(O)(c1ccccc1)c1ccccc1,-42.5%
4,CCC(=O)Nc1ccc(C(=O)Nc2ccc(OC)cc2[N+](=O)[O-])cc1,13.7%
5,CC1CCCC(C)N1CCCNC(=O)c1csc2c1CCCCC2 (stereo not shown),-49.3%
6,CCOC(=O)C1CCCN(Cc2nc(N)nc(Nc3ccc(C)cc3)n2)C1 (stereo not shown),-69.5%
7,Cc1ccc(CN2CCC(n3nccc3NC(=O)CCOc3ccccc3)CC2)o1,-20.7%
8,COc1cc(OC)cc(C(=O)N2CCCC(c3nc(-c4ccc(C)o4)no3)C2)c1 (stereo not shown),-9.35%
9,CCc1ccc(Nc2nnc(SCc3cc(=O)n4ccsc4n3)s2)cc1,-11.5%
10,Nc1ccc(-n2nncc2-c2ccc(Cl)cc2)cc1,-35.9%
11,Cc1c(CNCCCc2ccccc2)c(C(=O)O)c(C)n1Cc1ccccc1,4.03%
12,COCCCN=Cc1c(C)[nH]n(-c2ccc(Br)cc2Br)c1=O,20.4%
13,Cc1ccc(C(=O)NCC(=O)OCC(=O)c2ccccc2)s1,-12.6%
14,CN(C)CCCN(C(=O)COc1ccccc1)c1nc2ccc(Cl)cc2s1.Cl,-67.1%
15,Cc1cc([N+](=O)[O-])nn1CC(=O)Nc1ccc(F)cc1,6.31%
16,CC(OC(=O)c1cccc(-n2cnnn2)c1)C(=O)Nc1cccc(Cl)c1 (stereo not shown),-2.88%
17,Cc1cc(CCCCCCCCc2cc(C)cc(=O)o2)oc(=O)c1,-2.63%
18,O=C(c1ccccc1)c1ccc(OCC(O)CN2CCOCC2)cc1 (stereo not shown),-10.8%
19,OC(COc1ccccc1)CN1CCCC1 (stereo not shown),14.5%
